{
  "source": "PubChem BioAssay AID1986",
  "about": "(Sanford-Burnham Center for Chemical Genomics, 2009)",
  "test": "inhibitors of HIV fusion peptide binding, primary screen, biochemical, uHTS, fluorescence dequenching (AID 1986)",
  "conditions": "cell-free peptide binding, 30 min, stronger effect = higher value",
  "key": {"[1]": {"conditions": "measured here: repeat confirmation average inhibition, at 18.6 µM"}},
  "note": "The campaign covered roughly 290,000 compounds. About 890 (0.31%) were called active. Cut-off read from the data, not from the text of the source: active = inhibition mostly above about 52% (no sharp cut-off); inactive = mostly below about 76%. This excerpt belongs to a sample that is enriched for actives.",
  "data": [
    {"smiles": "COc1ccc(C2(C(=O)NCCCN(C)C)CCOCC2)cc1", "values": [
      {"measurement": "inhibition", "setting": "at 20 µM", "value": "2.4% (inactive)"}
    ]},
    {"smiles": "Cc1cc2nc(-c3ccc(SCc4ccc(C#N)cc4)nc3)[nH]c2cc1C", "values": [
      {"measurement": "inhibition", "setting": "at 20 µM", "value": "8.6% (inactive)"}
    ]},
    {"smiles": "COc1ccc2nc(Nc3sc4c(c3C(N)=O)CCCC4)sc2c1", "values": [
      {"measurement": "inhibition", "setting": "at 20 µM", "value": "17.5% (inactive)"}
    ]},
    {"smiles": "O=C(COc1ncnc2ccccc12)Nc1cccc([N+](=O)[O-])c1", "values": [
      {"measurement": "inhibition", "setting": "at 20 µM", "value": "0.9% (inactive)"}
    ]},
    {"smiles": "Cc1ccc2c(c1)NC(=O)c1cc([N+](=O)[O-])ccc1O2", "values": [
      {"measurement": "inhibition", "setting": "at 20 µM", "value": "2.5% (inactive)"}
    ]},
    {"smiles": "N/C(CC(=O)NC1CCCCC1)=N\\OCC(=O)Nc1ccc(Cl)c(Cl)c1", "values": [
      {"measurement": "inhibition", "setting": "at 20 µM", "value": "1.7% (inactive)"}
    ]},
    {"smiles": "CCOC(=O)N1CCN(C(=O)c2cc3c(=O)n4cccc(C)c4nc3s2)CC1", "values": [
      {"measurement": "inhibition", "setting": "at 20 µM", "value": "1.5% (inactive)"}
    ]},
    {"smiles": "O=C1NC(=Nc2ccccc2Cl)S/C1=C\\c1cccc([N+](=O)[O-])c1", "values": [
      {"measurement": "inhibition", "setting": "at 20 µM", "value": "75.6% (inactive)"},
      {"measurement": "inhibition", "setting": "[1]", "value": 29.4, "unit": "%"}
    ]},
    {"smiles": "COc1ccc2nc3cc(Cl)ccc3c(C#N)c2c1", "values": [
      {"measurement": "inhibition", "setting": "at 20 µM", "value": "3.4% (inactive)"}
    ]},
    {"smiles": "COc1cccc(/C=C2\\SC(=S)N(C(Cc3ccccc3)C(=O)O)C2=O)c1", "note": "(stereo not given)", "values": [
      {"measurement": "inhibition", "setting": "at 20 µM", "value": "30.7% (inactive)"}
    ]},
    {"smiles": "COc1ccc2nc(N/C(=N/S(=O)(=O)c3cccs3)c3ccccc3Cl)sc2c1", "values": [
      {"measurement": "inhibition", "setting": "at 20 µM", "value": "30.6% (inactive)"}
    ]},
    {"smiles": "CCOCCCNc1nc2c(C)cccn2c(=O)c1/C=C1\\SC(=S)N(C(C)CC)C1=O", "note": "(stereo not given)", "values": [
      {"measurement": "inhibition", "setting": "at 20 µM", "value": "94.5% (active)"}
    ]},
    {"smiles": "COc1ccc(CCNC(=O)Cc2cc(OC)c(OC)cc2Br)cc1OC", "values": [
      {"measurement": "inhibition", "setting": "at 20 µM", "value": "1.9% (inactive)"}
    ]},
    {"smiles": "O=C1OC(c2ccc(F)cc2)=C/C1=C\\c1ccc(O)cc1", "values": [
      {"measurement": "inhibition", "setting": "at 20 µM", "value": "1.8% (inactive)"}
    ]},
    {"smiles": "C=CCn1c(CCC(O)COCCC)n[nH]c1=S", "note": "(stereo not given)", "values": [
      {"measurement": "inhibition", "setting": "at 20 µM", "value": "-0.8% (inactive)"}
    ]},
    {"smiles": "Cc1ccc(C(=O)/C=C/c2ccc(-c3ccc(C)cc3)o2)cc1", "values": [
      {"measurement": "inhibition", "setting": "at 20 µM", "value": "21.5% (inactive)"}
    ]},
    {"smiles": "COc1cccc(/C=c2\\s/c(=C/C(=O)c3ccc(C)cc3)[nH]c2=O)c1OC", "values": [
      {"measurement": "inhibition", "setting": "at 20 µM", "value": "4.7% (inactive)"}
    ]},
    {"smiles": "C=CCN1C(=O)/C(=C\\C=C2\\N(C)c3ccccc3C2(C)C)SC1=S", "values": [
      {"measurement": "inhibition", "setting": "at 20 µM", "value": "54.6% (active)"}
    ]},
    {"smiles": "CCS(=O)(=O)C1=NN2C(=N)/C(=C\\c3ccc(OC(=O)c4ccco4)c(OC)c3)C(=O)N=C2S1", "values": [
      {"measurement": "inhibition", "setting": "at 20 µM", "value": "34.9% (inactive)"}
    ]},
    {"smiles": "O=C(N/N=C/c1ccc([N+](=O)[O-])o1)c1cn(-c2ccccc2)nc1-c1ccccc1", "values": [
      {"measurement": "inhibition", "setting": "at 20 µM", "value": "65.8% (inactive)"},
      {"measurement": "inhibition", "setting": "[1]", "value": -1.2, "unit": "%"}
    ]},
    {"smiles": "CCn1c(SCC(=O)Nc2cc(C)on2)nnc1-c1ccc(S(=O)(=O)N2CCN(C)CC2)cc1", "values": [
      {"measurement": "inhibition", "setting": "at 20 µM", "value": "-2.9% (inactive)"}
    ]},
    {"smiles": "O=c1c(/C=N/Nc2ccccc2)c(Sc2nnnn2-c2ccccc2)nc2ccccn12", "values": [
      {"measurement": "inhibition", "setting": "at 20 µM", "value": "96.2% (active)"}
    ]},
    {"smiles": "CC(C)=Cc1oc2ccc([N+](=O)[O-])cc2c1N1CCOCC1", "values": [
      {"measurement": "inhibition", "setting": "at 20 µM", "value": "0.3% (inactive)"}
    ]}
  ]
}
